Assay results published in PubChem BioAssay (NCATS).
“And” between values parts separate entries of the source, which are not always exact repeats. Equal entries are not always repeated. Results filed as inconclusive are left out. The source made the active and inactive calls. Calls come from the whole dose curve; as a rule, active = well fitted curve in the direction sought with a large enough effect; inconclusive = small, poorly fitted or top-dose-only effect, or another doubt; inactive = no such curve, though single readings can be large; an effect the other way counts as inactive or inconclusive.

Key:
SC27B = assay: qHTS profiling for inhibitors of Plasmodium falciparum proliferation (AID 504749);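 note: 0% = DMSO vehicle and full inhibition = artemisinin control; nearly all actives have a fitted effect of over 60% in size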; conditions: P. falciparum in erythrocytes, SYBR Green DNA, 72 h; series mostly up to 28.7 µM
In short: (§1)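 Readout was DNA-dye fluorescence from lysed cultures, ex 485/em 535 nm. Parasitized red cells had grown 72 h with compound; data scaled between 0.29 uM artemisinin and DMSO wells and corrected using vehicle-only plates.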

TAB109 = assay: as above; conditions: P. falciparum in erythrocytes, SYBR Green DNA, 72 h; series mostly up to 28.7 µM
In short: as §1

TAB113 = assay: as above; conditions: P. falciparum in erythrocytes, SYBR Green DNA, 72 h; series mostly up to 28.7 µM
In short: as §1

TAB165 = assay: as above; conditions: P. falciparum in erythrocytes, SYBR Green DNA, 72 h; series mostly up to 28.7 µM
In short: as §1

W2 = assay: as above; conditions: P. falciparum in erythrocytes, SYBR Green DNA, 72 h; series mostly up to 28.7 µM
In short: as §1

CRL-7250 = normal cell line; assay: Cytotoxic Profiling of Annotated Libraries Using Quantitative High-Throughput Screening (AID 1296008); conditions: Five cell lines viability, CellTiter-Glo ATP luminescence, 48-72 h; max response: stronger effect = lower value; note: nearly all actives have a fitted effect of over 60% in size; for max response: % is set by controls: 0 for no effect and ±100 for the full control effect
In short: (§2)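 Cells exposed to compounds for 48 or 72 hr at 37 degrees Celsius. Viability read as ATP-coupled luminescence with CellTiter-Glo after 10 min at room temperature.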

HEK293 = assay: as above; conditions: Five cell lines viability, CellTiter-Glo ATP luminescence, 48-72 h; max response: stronger effect = lower value
In short: as §2

HaCat [1] = assay: as above; conditions: Five cell lines viability, CellTiter-Glo ATP luminescence, 48-72 h; max response: stronger effect = lower value
In short: as §2

KB-3-1 = assay: as above; conditions: Five cell lines viability, CellTiter-Glo ATP luminescence, 48-72 h; max response: stronger effect = lower value
In short: as §2

NIH3T3 [2] = assay: as above; conditions: Five cell lines viability, CellTiter-Glo ATP luminescence, 48-72 h; max response: stronger effect = lower value
In short: as §2

HACAT [3] = assay: qHTS assay to identify novel small-molecules to repurpose for Merkel cell carcinoma treatment (AID 1296009); conditions: MCC and control cell lines, CellTiter-Glo viability, 72 h; note: nearly all actives have a fitted effect of over 60% in size
In short: (§3)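 Cells were incubated with compound for 72 hr at 37 degree celsius before CellTiter-Glo addition. Luminescence was normalized with no-cell wells as full cytotoxicity and DMSO as baseline.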

MCC-13 = assay: as above; conditions: MCC and control cell lines, CellTiter-Glo viability, 72 h; series mostly up to 46 µM
In short: as §3

MCC-26 = assay: as above; conditions: MCC and control cell lines, CellTiter-Glo viability, 72 h; series mostly up to 46 µM
In short: as §3

MKL-1 = assay: as above; conditions: MCC and control cell lines, CellTiter-Glo viability, 72 h; series mostly up to 46 µM
In short: as §3

MKL-2 = assay: as above; conditions: MCC and control cell lines, CellTiter-Glo viability, 72 h; series mostly up to 46 µM
In short: as §3

UISO = assay: as above; conditions: MCC and control cell lines, CellTiter-Glo viability, 72 h; series mostly up to 46 µM
In short: as §3

WaGa = assay: as above; conditions: MCC and control cell lines, CellTiter-Glo viability, 72 h; series mostly up to 46 µM
In short: as §3

C33A = assay: Primary qHTS to identify gynecologic anti-cancer compounds using libraries of approved drugs and bioactive compounds (AID 1345084); conditions: Gynecologic cancer cell panel viability, ATPlite luminescence, 48 h; series mostly up to 57.5 µM; note: % is set by controls: 0 for no effect and ±100 for the full control effect; nearly all actives have a fitted effect of over 55% in size
In short: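 Cytotoxicity screen measuring ATP content by luciferase luminescence. Each compound is applied at five concentrations for 48 h at 37 C with 5% CO2.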

HEK293T = assay: qHTS assay to identify novel small-molecules to repurpose for Merkel cell carcinoma treatment (AID 1296009); conditions: MCC and control cell lines, CellTiter-Glo viability, 72 h; at 44.8 µM (top of the series); note: nearly all actives have a fitted effect of over 60% in size
In short: as §3

NIH3T3 [4] = assay: as above; conditions: MCC and control cell lines, CellTiter-Glo viability, 72 h
In short: as §3

[5] = at 44.8 µM (top of the series) unless noted

O=c1n(CCCN2CCN(c3cccc(Cl)c3)CC2)nc2ccccn12
inactive: Potency (SC27B) | Potency (TAB109) | Potency (TAB113) | Potency (TAB165) | Potency (W2) | max response (CRL-7250) -10.4% | outcome (CRL-7250) | max response (HEK293) 2.07% and 1.71% | max response (HaCat [1]) -8.88% | outcome (HaCat [1]) | max response (KB-3-1) -0.946% and 1.57% | max response (NIH3T3 [2]) 3.22% and 3% | outcome (HACAT [3]; [5]) | Potency (MCC-13) | Potency (MCC-26) | Potency (MKL-1) | Potency (MKL-2) | Potency (UISO) | Potency (WaGa) | Potency (C33A)

CCN(CC)CCCC(C)Nc1ccnc2cc(Cl)ccc12 (stereo unspecified)
inactive: max response (CRL-7250) 3.49% | outcome (CRL-7250) | outcome (HEK293) | outcome (HaCat [1]) | max response (KB-3-1) -0.795% and 2.69% | outcome (KB-3-1) | max response (NIH3T3 [2]) -0.66% | outcome (NIH3T3 [2]) | outcome (HACAT [3]; at 9.27 µM (top of the series)) | outcome (HACAT [3]; at 17.4 µM (top of the series)) | outcome (HACAT [3]; at 44.8 µM (top of the series)) | outcome (HEK293T) | Potency (MCC-13) | Potency (MCC-26) | Potency (MKL-1) | outcome (NIH3T3 [4]; at 9.27 µM (top of the series)) | outcome (NIH3T3 [4]; at 44.8 µM (top of the series)) | Potency (UISO) | Potency (WaGa) | Potency (C33A)

Cc1cnc(NC(=O)C2=C(O)c3ccccc3S(=O)(=O)N2C)s1
inactive: outcome (CRL-7250) | max response (HEK293) -0.932% | outcome (HEK293) | outcome (HaCat [1]) | max response (KB-3-1) -5.8% and -11.4% and -4.48% | max response (NIH3T3 [2]) -2.32% | outcome (NIH3T3 [2]) | outcome (HACAT [3]; [5]) | outcome (HEK293T) | Potency (MCC-13) | Potency (MCC-26) | Potency (MKL-1) | Potency (MKL-2) | outcome (NIH3T3 [4]; [5]) | Potency (UISO) | Potency (WaGa) | Potency (C33A)

CC(C[N+](C)(C)C)OC(N)=O (stereo unspecified)
inactive: Potency (SC27B) | Potency (TAB109) | Potency (TAB113) | Potency (TAB165) | Potency (W2) | max response (CRL-7250) 0.597% | outcome (CRL-7250) | max response (HEK293) 3.57% | outcome (HEK293) | outcome (HaCat [1]) | max response (KB-3-1) 3.39% and 7.21% | outcome (NIH3T3 [2]) | outcome (HACAT [3]; [5]) | outcome (HEK293T) | Potency (MCC-13) | Potency (MCC-26) | Potency (MKL-1) | Potency (MKL-2) | outcome (NIH3T3 [4]; [5]) | Potency (UISO) | Potency (WaGa) | Potency (C33A)

CC(C=CC1=C(C)CCCC1(C)C)=CC=CC(C)=CC(=O)O
inactive: max response (CRL-7250) -11.2% | max response (HEK293) 1.74% | outcome (HEK293) | outcome (HaCat [1]) | max response (KB-3-1) 4.44% | outcome (KB-3-1) | max response (NIH3T3 [2]) -0.0926% | outcome (NIH3T3 [2]) | outcome (HACAT [3]; [5]) | outcome (HEK293T) | Potency (MCC-13) | Potency (MCC-26) | Potency (MKL-1) | Potency (MKL-2) | outcome (NIH3T3 [4]; [5]) | Potency (UISO) | Potency (WaGa)
